Data on 8 compounds can be found in PubChem BioAssay AID602448 (National Center for Advancing Translational Sciences (NCATS), 2012).

Calls of active or inactive are those of the source.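 Rule for the calls: active = max inhibition of at least 60%; inconclusive = max inhibition above 30% but below 60%; inactive = max inhibition of 30% or less.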

Sequence of Follicle-stimulating hormone receptor (Homo sapiens) (P23945 whole entry, looked up): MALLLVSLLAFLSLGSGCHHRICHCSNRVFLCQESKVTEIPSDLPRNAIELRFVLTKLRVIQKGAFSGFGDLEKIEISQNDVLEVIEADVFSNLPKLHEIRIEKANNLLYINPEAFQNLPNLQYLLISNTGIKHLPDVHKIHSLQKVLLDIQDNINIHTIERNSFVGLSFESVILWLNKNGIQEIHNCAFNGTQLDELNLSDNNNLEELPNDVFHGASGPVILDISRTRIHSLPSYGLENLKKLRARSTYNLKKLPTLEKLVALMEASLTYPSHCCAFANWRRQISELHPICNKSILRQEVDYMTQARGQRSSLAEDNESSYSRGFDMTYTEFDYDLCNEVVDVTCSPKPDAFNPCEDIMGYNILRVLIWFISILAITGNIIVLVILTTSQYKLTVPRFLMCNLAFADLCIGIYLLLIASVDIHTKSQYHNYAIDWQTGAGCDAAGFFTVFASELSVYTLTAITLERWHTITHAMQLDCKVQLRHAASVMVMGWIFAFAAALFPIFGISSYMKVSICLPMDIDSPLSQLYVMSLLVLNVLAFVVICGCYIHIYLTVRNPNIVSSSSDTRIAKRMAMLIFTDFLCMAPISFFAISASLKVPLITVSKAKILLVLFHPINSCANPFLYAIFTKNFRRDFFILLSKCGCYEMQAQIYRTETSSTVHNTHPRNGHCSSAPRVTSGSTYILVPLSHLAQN

In the assay the target is Follicle-stimulating hormone receptor (Homo sapiens) (UniProt P23945). The assay can be described thus: qHTS for antagonists of the Thyroid Stimulation Hormone Receptor: Hit Validation with Follickle Stimulating Hormone Receptor (FSHR). The following applies: FSHR-expressing cells, cAMP HTRF, antagonist counterscreen; stronger effect = higher value. From the text:
The thyroid-stimulating hormone receptor (TSHR) is a member of the 7 trans-membrane-spanning receptor (7TMR) family of cell surface receptors. TSHR-mediated hyperthyroidism is important in thyroid pathology. The development of small molecule antagonists of TSHR may lead to therapeutic approaches for TSHR-mediated hyperthyroidism caused by constitutively activating mutations or stimulating auto-antibodies associated with Graves' disease. Graves' disease is the leading cause of hyperthyroidism and is caused by autoantibodies that stimulate TSHR (TsAbs) causing thyroid growth and unregulated overproduction of thyroid hormones and existing treatments have liabilities (agranulocytosis). In addition, TSHRs are known to be expressed in multiple extrathyroidal tissues including bone, brain, kidney, testis, fat and cells of the immune system but the role of the TSHR in these tissues is not clear. Therefore, TSHR antagonists/inverse agonists could be used as probes of extrathyroidal TSHR function. Finally, TSHR inverse agonists, which are a subclass of antagonists that inhibit agonist-independent (or basal or constitutive) TSHR signaling, could be used to inhibit TSH-independent signaling in patients with recurrent or metastatic thyroid cancer who are receiving thyroid hormone to suppress TSH. In collaboration between scientist from the NCGC and the NIDDK, a miniaturized HTRF high-throughput screen was developed. It's a cell based assay, where an anti cAMP antibody contains a fluorescent cryptate tag (excitation 337 nm; emission 620 nm) and the acceptor is cAMP-d2 (excitation 620 nm; emission 665 nm). When antibody and cAMP-d2 interact and are excited by a 337 nm light, a FRET occurs resulting in emission at 665 nm. The assay is competition between cAMP-d2 and cAMP (from the cell lysate). The homogeneous protocol allows for one step dispense after stimulation that is automation friendly. This is a hit validation assay in a counterscreen using FSHR, a closely related hormone receptor NIH Chemical Genomics Center [NCGC] NIH Molecular Libraries Probe Centers Network [MLPCN] Grant: MH090855 Assay Provider: Marvin Gershengorn, NIDDK
An anti cAMP antibody contains a fluorescent cryptate tag (excitation 337 nm; emission 620 nm) and the acceptor is cAMP-d2 (excitation 620 nm; emission 665 nm). When antibody and cAMP-d2 interact and are excited by a 337 nm light, a FRET occurs resulting in emission at 665 nm. The assay is competition between cAMP-d2 and cAMP (from the cell lysate). The homogeneous protocol allows for one step dispense after stimulation that is automation friendly.
(qHTS replaces the single test concentration by a dilution series.)
As to `O=C1/C(=C\c2cc([N+](=O)[O-])ccc2O)SC(=S)N1Cc1ccc(Cl)cc1`, the max inhibition was 94.2% (active).

With `O=c1cc(C(F)(F)F)[nH]c2c(C(F)(F)F)cccc12`, the max inhibition was 82.4% (active). For `Cc1ccc(-n2[nH]c(C)c(/C=N/Nc3ccc([N+](=O)[O-])cc3[N+](=O)[O-])c2=O)cc1C` the value was 81.1% (active); for `COc1ccc(-c2csc(/C(C#N)=C\c3ccc(O)c([N+](=O)[O-])c3)n2)cc1OC`, 87.2% (active); for `O=C(COc1cccc2ccccc12)Nc1ccc(Cl)cc1C(=O)O`, 62.5% (active). For `COc1ccc(OCC(=O)NC(=S)Nc2ccc(N3CCOCC3)c(Cl)c2)cc1` the value was 87.6% (active); for `CCC(=O)OCCNc1cc(Sc2nccn2C)c2nonc2c1[N+](=O)[O-]`, 20%; for `CC(=O)Oc1c(C)cc(Cl)cc1C(=O)Nc1ccc([N+](=O)[O-])cc1Cl`, 63.6% (active).
